Measured values as given in PubChem BioAssay AID2533 (National Center for Advancing Translational Sciences (NCATS), 2010).
“And” between values parts separate entries of the source, which are not always exact repeats. Equal entries are not always repeated. Records with an inconclusive call do not appear. A structure can be active in one record and inactive in another. The source made the active and inactive calls. The call rests on the fitted dose curve; in most records, active means well fitted activation curve with a large enough effect; inconclusive means small, poorly fitted or top-dose-only effect; inactive means flat fitted curve, though single readings scatter.

The molecules below were run against Pyruvate kinase PKM (Homo sapiens) (UniProt P14618) (assay: Confirmation Concentration-Response Assay for Activators of Human Muscle isoform 2 Pyruvate Kinase: for Probe SAR). Conditions: purified PKM2, ATP generation, Kinase-Glo luminescence; series mostly up to 57.5 µM; activity change, positive = activation: at the top concentration.
How it was run: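 ATP generation was detected by luciferase-coupled luminescence (Kinase-Glo). The reaction ran for 1 hour at room temperature with 0.1 mM ADP, 0.5 mM PEP and 0.1 nM purified hPK-M2 in 50 mM imidazole, pH 7.2, with 7 mM MgCl2. The enzyme was set at intermediate activity so activators could be detected.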
Further: nearly all actives have a fitted effect of over 60% in size.
Potency means the concentration at half of the fitted maximal effect.
Wherever activity change, positive = activation is given: % of control where 0% means no effect.

Pyruvate kinase PKM (Homo sapiens), sequence (P14618 whole entry, looked up, canonical isoform): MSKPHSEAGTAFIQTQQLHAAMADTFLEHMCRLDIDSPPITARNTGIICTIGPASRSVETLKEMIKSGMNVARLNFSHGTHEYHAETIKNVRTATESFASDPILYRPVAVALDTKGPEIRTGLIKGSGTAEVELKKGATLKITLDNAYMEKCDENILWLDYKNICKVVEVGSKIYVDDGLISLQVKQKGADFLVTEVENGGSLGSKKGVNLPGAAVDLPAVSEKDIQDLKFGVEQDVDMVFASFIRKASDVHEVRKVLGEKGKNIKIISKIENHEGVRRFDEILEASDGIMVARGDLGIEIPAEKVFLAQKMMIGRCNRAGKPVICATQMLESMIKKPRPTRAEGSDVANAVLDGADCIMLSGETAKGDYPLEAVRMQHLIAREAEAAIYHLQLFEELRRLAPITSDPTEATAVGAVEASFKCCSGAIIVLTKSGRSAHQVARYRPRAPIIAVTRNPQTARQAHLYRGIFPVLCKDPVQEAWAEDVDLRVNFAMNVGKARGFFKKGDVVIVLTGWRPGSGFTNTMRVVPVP

Potency, active:
O=C1CCc2cc(S(=O)(=O)Nc3cccc4ccccc34)ccc2N1 13 µM
O=C1CCc2cc(S(=O)(=O)Nc3ccc4c(c3)OCCO4)ccc2N1 20.6 µM
O=C1CCc2cc(S(=O)(=O)Nc3ccc4ccccc4c3)ccc2N1 5.17 µM
O=C1CCc2cc(S(=O)(=O)Nc3ccccc3Cl)ccc2N1 18.3 µM
Cc1ccc(NS(=O)(=O)c2cc3c(cc2C)NC(=O)CO3)cc1C 0.58 µM
Cc1ccc(NS(=O)(=O)c2ccc3c(c2)N(C)CCO3)cc1C 18.3 µM
CC(=O)Nc1cccc(S(=O)(=O)N2CCN(S(=O)(=O)c3c(F)cccc3F)CC2)c1 14.6 µM
Cc1ccc(NS(=O)(=O)c2cc3c(cc2F)NC(=O)CC3)cc1C 0.73 µM
Cc1ccc(NS(=O)(=O)c2cc3c(cc2Cl)NC(=O)CO3)cc1C 0.41 µM
COc1ccc(-c2nc3ccccn3c2Nc2ccccc2C)cc1 14.6 µM
O=C1CCc2cc(Cl)c(S(=O)(=O)Nc3ccc(Cl)c(Cl)c3)cc2N1 0.073 µM
Cc1ccc(NS(=O)(=O)c2ccc3c(c2)CCC(=O)N3)cc1F 0.517 µM
CN(C)c1cccc(S(=O)(=O)N2CCCN(S(=O)(=O)c3ccc4c(c3)OCCO4)CC2)c1 0.163 µM
Cc1ccc(NS(=O)(=O)c2ccc(Cl)cc2)cc1C 23.1 µM
O=C1CCc2cc(S(=O)(=O)Nc3cccc(Cl)c3)ccc2N1 0.41 µM

Potency, inactive and 231 nM (active):
Cc1cc2c(s1)c1cnn(Cc3ccccc3F)c(=O)c1n2C

Activity change, positive = activation, inactive:
Cc1ccc2nc(-c3ccco3)c(Nc3ccccc3)n2c1 8.77%
O=S1(=O)N=C(Oc2cccc(Br)c2)c2ccccc21 -0.387%
O=C1c2ccccc2C(=O)N1c1cccc(O)c1 9.55%
O=S1(=O)N=C(Oc2ccccc2Br)c2ccccc21 2.94%
O=C1c2ccccc2C(=O)N1Cc1cccnc1 2.16%
O=C1c2ccccc2C(=O)N1C1CCCCC1 8.3%
COc1ccccc1OC1=NS(=O)(=O)c2ccccc21 14.5%
Cc1ccccc1OC1=NS(=O)(=O)c2ccccc21 15.7%
O=S1(=O)N=C(Oc2cccc(Cl)c2)c2ccccc21 10.9%
COc1ccc(N2C(=O)c3ccccc3S2(=O)=O)cc1 4.68%
O=C1c2ccccc2C(=O)N1c1ccc(O)cc1 11.8%
O=C1c2ccccc2C(=O)N1c1cnc2ccccc2c1 5.74%
Cc1cccc(OC2=NS(=O)(=O)c3ccccc32)c1 14.9%
Cc1ccc(Nc2c(-c3ccsc3)nc3c(C)cccn23)cc1 14.9%
COc1ccc(-c2sc(N)nc2-c2ccccc2)cc1 18.3%
Cc1ccn2c(NC3CCCCC3)c(-c3ccc(C)o3)nc2c1 -1.24%
O=C1c2ccccc2C(=O)N1c1ncccc1O 15.4%
Cc1ccc(N2C(=O)c3ccccc3C2=O)c(C)c1 0.597%
O=S1(=O)N=C(Sc2cccc3cccnc23)c2ccccc21 -20.5%
Cc1ccccc1N(C)C1=N[S+](=O)([O-])c2ccccc21 1.26%
O=C1CCc2cc(S(=O)(=O)Nc3ccc(-c4ccccc4)cc3)ccc2N1 20.6%
